Screening data as filed in PubChem.
Pf Dd2 inh: inhibitors of Plasmodium falciparum Dd2 growth; Potency, µM (titrated, usually from 28.9 µM), inactives show at the top dose activity, negative = inhibition, hits mostly inhibitors; P. falciparum Dd2 growth, SYBR Green, 72 h; 120,000 compounds, 4.3% hits; AID 1347417; active means well fitted inhibition curve with a large enough effect;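 further: plate controls were DMSO vehicle for no effect and reference drug for full effect; nearly all actives have a fitted effect of over 65% in size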
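Readout: SYBR Green fluorescence, 485 nm excitation, 535 nm emission, after ~16 h lysis at 37C. Before that, Dd2-infected red cells (2.5% hematocrit) grew 72 h with compound, 29 uM top final concentration.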
Numbers without * were called inactive; i = inactive; ! = not confirmed by another sample; [ ] = remark or other dose. Many of the other results were omitted from the sample, so hits are more common in it than they were. Potency means the concentration at half of the fitted maximal effect.

SMILES	Pf Dd2 inh
CCN1c2cc(C(=O)NCc3ccccc3F)ccc2C(=O)N2CCCCCC21 (stereo not given)	-19%
C[C@H]1[C@@H]2[C@H]3OC(=O)[C@@H](C)[C@@H]3CC[C@@]2(C)CC[C@@H]1NC(=O)Nc1cccc(F)c1	i
CCC(C(=O)Nc1ccc2c(c1)CN(Cc1ccccc1OC)C(=O)C(C)O2)c1ccccc1 (stereo not given)	2.5µM*
COCCOCc1nc(C2CCN(C(=O)Nc3ccccc3F)CC2)no1	16%
COc1ccc2sc(N(Cc3cccnc3)C(=O)c3ccc4c(c3)OCCO4)nc2c1	7.1µM*
COc1ccccc1CC(=O)N1CC[C@@H]2NC(=O)[C@H]3C[C@H](NC(=O)C4CCC4)CN3C(=O)[C@H]21	17%
Cc1ccccc1Nc1sc(C(=O)c2ccc3c(c2)OCO3)c(N)c1S(=O)(=O)c1ccccc1	-17%
O=C(NCCc1ccccc1)N1CCN(C(=O)N2CC3CC(C2)[C@H]2CCCC(=O)N2C3)CC1 (stereo not given in full)	9%
COCCN1C(=O)c2ccccc2C(C(=O)NC2CCCCC2)C12CCCC2 (stereo not given)	-1%
N#Cc1ccc(C(=O)N2CCCCCNC(=O)CC2c2ccccc2)cc1 (stereo not given)	-7%
COCCCNC(=O)c1[nH]c2cc(OC)ccc2c1Sc1ccc(C)cc1	25%
Cc1nnc(CN(C)c2ccc(-c3nc(CCCc4ccccc4)no3)cn2)o1	i
CSCc1ccc(C(=O)N2CCOCC(O)(CN3CCCC3)C2)o1 (stereo not given)	-24%
CC1(C)C(=O)Nc2ccc(S(=O)(=O)N3CCC(c4noc(-c5cccnc5)n4)C3)cc21 (stereo not given)	i[5.79 µM]
O=C(Nc1ccon1)[C@@H]1C[C@@H](c2ccc(F)cc2)N([S+](=O)([O-])c2ccccc2)C1	i
COCCN1C(=O)c2ccccc2C(C(=O)NCCC(C)C)C12CCCC2 (stereo not given)	-19%
COc1ccc2c(c1)-c1nc(NC(=O)c3ccc(C)cc3)sc1CC2	11µM*
CC1CCC(NC(=O)C2CCN(C(=O)c3ncn4c3COC(c3ccccc3)C4)CC2)CC1 (stereo not given)	-20%
COc1cccc(-c2noc(CC3CCN(C(=O)c4cc(OC)c(OC)c(OC)c4)CC3)n2)c1	-6%
Cc1cccc(CN2CCCOCCNC(=O)[C@@H]3CCCC[C@@H]32)c1	i
Cc1ccc(CCNC(=O)c2ccc3c(c2)N(Cc2cccc(C)c2)C(=O)c2ccccc2S3(=O)=O)cc1	-2%
CC1CCN(C(=O)CSc2nc(-c3ccc(C(C)C)cc3)no2)CC1	0.89µM*
CC(=O)N1CC2(Cc3ccccc31)CN(C(=O)c1ccc(Cl)nc1)C2	-10%
Cc1ccc(OCC(=O)NCC2CCN(c3cnn(C)c(=O)c3)C2)cc1 (stereo not given)	-29%
C=CCCC(CN1CCCC1)Oc1ccc(-c2ccccc2)nn1 (stereo not given)	11µM*
SMILES	Pf Dd2 inh
Cc1nn(C(C)C)c(C)c1CN1CC[C@@H](c2ccc3c(c2)OCO3)[C@H](O)C1	-26%
COc1cccc(COC2CN(CC(C)C)C(=O)CN(C(=O)c3snnc3C)C2)c1 (stereo not given)	-11%
O=C(C1CCOCC1)N1CCCC(CCc2ccccc2C(F)(F)F)C1 (stereo not given)	-10%
COCc1noc(C2CCCCCN2C(=O)NCc2ccc(F)cc2)n1 (stereo not given)	28%
O=C(Cn1cccc1-c1nc(-c2ccc(F)cc2)no1)Nc1ccc(Cl)cc1	144%
O=C(CCc1ccccc1)N1CCC2(CC1)CC(OCC1CC1)CCO2 (stereo not given)	6%
COc1cccc(-c2cc(-c3cn[nH]c3)c3cncn3c2)c1	i
COc1ccc(-c2nnc3n2CCN(C(=O)c2ccccc2F)C3)cc1	2%
O=C1Nc2ccc(-c3ccc4c(c3)OCO4)cc2C(=O)N2CCN(C(=O)c3cccs3)C[C@@H]12	13µM*
COc1ccc2nc3n(c2c1)[C@@H](CNC(=O)c1ccc(C#N)cc1)COC3	-4%[44.1 µM]
CCN(CC)C1CCOC2(CCN(C(=O)C3CC3)CC2)C1 (stereo not given)	7%
O=C(c1cccc(F)c1)N1CCC(Oc2cccnc2)C1 (stereo not given)	1%
O=C(Cc1ccc(F)cc1)N1CCC(c2nc3c(nnn3Cc3ccc(Cl)cc3)c(=O)[nH]2)CC1	14µM*
COc1ccc(C(C)NC(=O)CN2C(=O)NC3(CCC(C)CC3)C2=O)cc1 (stereo not given)	i
Cc1noc2c(-c3cccc(O)c3)cc(-c3ccccc3)nc12	-28%[44.1 µM]
Cc1ccccc1CN1CCc2nc(C(=O)Nc3ccccc3)oc2CC1	-15%[44.1 µM]
O=C(c1cc(C2CC2)no1)N1C[C@@H](CN2CCCCC2)[C@@H](CO)C1	-2%
CC1(C)C(=O)N(Cc2ccccc2F)[C@H]2CN(Cc3cccnc3)C[C@@H]2[S+]1(=O)[O-]	21%[44.1 µM]
NC1CCN(C(=O)C2CCN(c3nc(-c4ccccc4)nc4c3CCC4)CC2)C1 (stereo not given)	-4%
Cc1cccc(CN2CCN(C)C3(CCC(=O)N(CC(=O)O)CC3)C2)n1 (stereo not given)	4%
Cc1cc2nc(N(Cc3cccnc3)C(=O)c3ccc(Cl)s3)sc2cc1C	45%
CCOc1ccc(-c2cc3c(=O)n(CC(O)c4ccc(C(C)C)cc4)ccn3n2)cc1 (stereo not given)	i
Cc1cccc(N2CCN(c3nc4ccccc4c(=O)n3-c3ccc(Cl)cc3)CC2)c1C	i
CCc1nc2nccc(-c3ccc(OC)c(OC)c3)n2n1	-21%
Cc1ccc(CN2CCSc3ccc(C(=O)NCc4ccc(OC(C)C)cc4)cc32)cc1	-24%
SMILES	Pf Dd2 inh
COCCN1C[C@H]2CN(C(=O)C3CCC3)C[C@@]2(C(=O)O)C1	-4%
CCc1ccc(CNC(=O)C2CCN(C(=O)c3nnn4c3COC(c3ccc(C)cc3)C4)CC2)cc1 (stereo not given)	i
Cc1nc(-c2cccnc2)ncc1C(=O)N1CC[C@](C)(O)C(C)(C)C1	9%
COC(=O)C1=CN(CC(=O)Nc2ccc(C(C)C)cc2)S(=O)(=O)N=C1C	122%
COc1ccc(NC(=O)c2c(NCc3cccs3)sc3c2CCC(C)C3)c(OC)c1 (stereo not given)	10µM*
COc1ccc(NC(=O)C2(Cc3ccccc3)CCCCC(=O)N2)c(OC)c1 (stereo not given)	i
COc1cc(F)ccc1-c1cc2c(ccn2C)c(C(=O)NCCc2cnc[nH]2)n1	-15%[44.1 µM]
COCCOC1CCN(C(=O)Cc2c[nH]c3ccccc23)CC1	21%
O=C([C@@H]1C[C@H](Oc2cccnc2)CN1C(=O)CCc1c[nH]c2ccccc12)N1CCOCC1	4µM*
COc1ccccc1-c1ccc(CN2CCN(c3ccc(Cl)nn3)C(=O)C2)cc1	-12%
O=C(NCc1cccc(Cl)c1)C(=O)Nc1ccc2nc3n(c(=O)c2c1)CCCCC3	29%
CCN(CC)c1ccc(C2Nc3ccccc3-c3cc(C)nn32)cc1 (stereo not given)	-26%
CCOc1ccc(C2=C(C(C)=O)Sc3nnc(C)n3N2C(C)=O)cc1	1.1µM*
Cn1cc2c3c(cccc31)CN(C(=O)C1CCC1)CC2	-6%
O=C(c1cn[nH]c1)N1CCC(c2nc(CCOCC3CCCC3)no2)C1 (stereo not given)	-12%
Cc1cc2c(c3oc(=O)c4ccccc4c13)CN(Cc1ccc(F)cc1)CO2	0.79µM*
CCN(CC)c1cc2c(cc1F)c(=O)c(S(=O)(=O)c1ccccc1)cn2Cc1ccccc1	13µM*
Cc1ccccc1CN1CCC(CN(Cc2cccnc2)C(=O)C2CC=CCC2)CC1 (stereo not given)	i
COCCN1C(=O)[C@@H]2C[C@@H](CN2Cc2cccc(OC)c2)Oc2ccccc21	10µM*
O=C(CN1CCCCCC1)N1CCC(N2C(=O)C3(CCCC3)C2c2ccccc2)CC1 (stereo not given)	4.5µM*
Cc1ccc(C(=O)N2C[C@@H](F)C[C@H]2C(=O)N2CCCCC2)cc1F	25%
